Consider 16 molecules from PubChem BioAssay (NCATS).

Assay [1] in a line: qHTS of pediatric cancer cell lines to identify multiple opportunities for drug repurposing: Primary screen for Rh41 cells (AID 1347108). Also: nearly all actives have a fitted effect of over 70% in size. Also: potency is read from the fitted curve at half-maximal effect. The gist of the method:
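Primary screen of approved and investigational compounds on cells in growth media at 37 degrees C, 5% CO2. MIPE set at 11-point and NPC set at 8-point dilutions; viability scored by ATP-based luminescence at 48 hours.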

Assay [2] in a line: qHTS of pediatric cancer cell lines to identify multiple opportunities for drug repurposing: Confirmatory screen for A673 cells (AID 1347110).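 Also: cells exposed to compound for 48 h before the viability read; nearly all actives have a fitted effect of over 65% in size.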 Also: potency is read from the fitted curve at half-maximal effect. The gist of the method: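 A673 cells at 500-1,000 cells/well were dosed 5 h after plating, in dilution series up to 46 uM final; primary runs used 8 or 11 points and confirmatory runs used 11 points. Viability was read by CellTiter-Glo luminescence after 48 h, against DMSO and 2.3 uM bortezomib controls.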

A short description of assay [3]: qHTS of pediatric cancer cell lines to identify multiple opportunities for drug repurposing: Confirmatory screen for SK-N-MC cells (AID 1347111).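 Also: cells exposed to compound for 48 h before the readout; nearly all actives have a fitted effect of over 70% in size.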 Also: potency is read from the fitted curve at half-maximal effect. The gist of the method:
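Seed 500-1,000 cells/well; rest 5 h at 37 degrees C. Pin-transfer compounds, 11-point titration. Incubate 48 h. Add CellTiter-Glo, 15 min RT, read luminescence.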

A short description of assay [4]: qHTS of pediatric cancer cell lines to identify multiple opportunities for drug repurposing: Confirmatory screen for BT-12 cells (AID 1347112). Also: nearly all actives have a fitted effect of over 55% in size. Also: potency is read from the fitted curve at half-maximal effect. An outline of the steps: (§1)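 Cells (500-1,000/well) rested 5 h, then received compounds for 48 h; metabolically active cells were measured by CellTiter-Glo luminescence. Final concentrations spanned up to 46 µM (MIPE, 11-point) or 0.59 nM-46 µM (NPC, 8-point) in primary screens, 11-point in follow-ups.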

Assay [5] is described as follows: qHTS of pediatric cancer cell lines to identify multiple opportunities for drug repurposing: Confirmatory screen for LAN-5 cells (AID 1347113). Also: nearly all actives have a fitted effect of over 65% in size. Also: potency is read from the fitted curve at half-maximal effect. The gist of the method:
as §1

A short description of assay [6]: qHTS of pediatric cancer cell lines to identify multiple opportunities for drug repurposing: Confirmatory screen for NB-EBc1 cells (AID 1347115).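 Also: cells exposed to compound for 48 h before the viability read; nearly all actives have a fitted effect of over 45% in size.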 Also: potency is read from the fitted curve at half-maximal effect. The gist of the method:
as §1

The nature of assay [7]: qHTS of pediatric cancer cell lines to identify multiple opportunities for drug repurposing: Confirmatory screen for SJ-GBM2 cells (AID 1347116). Also: nearly all actives have a fitted effect of over 60% in size. Also: potency is read from the fitted curve at half-maximal effect. An outline of the steps: (§2)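 Viability measured as metabolically active cells via CellTiter-Glo luminescence following 48 hours of compound exposure, 11-point dilutions in confirmatory testing. 500-1,000 cells/well plated 5 hours before dosing; controls were DMSO and 2.3 µM bortezomib.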

Assay [8] in a line: qHTS of pediatric cancer cell lines to identify multiple opportunities for drug repurposing: Confirmatory screen for BT-37 cells (AID 1347117). Also: nearly all actives have a fitted effect of over 55% in size. Also: potency is read from the fitted curve at half-maximal effect. The gist of the method:
as §1

The nature of assay [9]: qHTS of pediatric cancer cell lines to identify multiple opportunities for drug repurposing: Confirmatory screen for TC32 cells (AID 1347118).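 Also: cells exposed to compound for 48 h before the read; nearly all actives have a fitted effect of over 65% in size.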 Also: potency is read from the fitted curve at half-maximal effect. The gist of the method:
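Luminescent CellTiter-Glo read-out of metabolically active TC32 cells after 48 h compound exposure. Primary: MIPE 11-point, 0.78 nM–46 µM; NPC 8-point, 0.59 nM–46 µM. Confirmatory: 11-point dilutions.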

The nature of assay [10]: qHTS of pediatric cancer cell lines to identify multiple opportunities for drug repurposing: Confirmatory screen for MG 63 (6-TG R) cells (AID 1347119). Also: nearly all actives have a fitted effect of over 55% in size. Also: potency is read from the fitted curve at half-maximal effect. An outline of the steps: as §1
Assay [11] is described as follows: qHTS of pediatric cancer cell lines to identify multiple opportunities for drug repurposing: Confirmatory screen for control Hh wild type fibroblast cells (AID 1347121). Also: nearly all actives have a fitted effect of over 70% in size. Also: potency is read from the fitted curve at half-maximal effect. The gist of the method: as §1
Assay [12] can be described thus: qHTS of pediatric cancer cell lines to identify multiple opportunities for drug repurposing: Confirmatory screen for Rh41 cells (AID 1347123). Also: nearly all actives have a fitted effect of over 60% in size. Also: potency is read from the fitted curve at half-maximal effect. An outline of the steps: as §1
A short description of assay [13]: qHTS of pediatric cancer cell lines to identify multiple opportunities for drug repurposing: Confirmatory screen for Rh18 cells (AID 1347125). Also: nearly all actives have a fitted effect of over 55% in size. Also: potency is read from the fitted curve at half-maximal effect. The gist of the method:
as §1

The nature of assay [14]: qHTS of pediatric cancer cell lines to identify multiple opportunities for drug repurposing: Confirmatory screen for Rh30 cells (AID 1347126). Also: nearly all actives have a fitted effect of over 55% in size. Also: potency is read from the fitted curve at half-maximal effect. An outline of the steps:
as §1

The nature of assay [15]: qHTS of pediatric cancer cell lines to identify multiple opportunities for drug repurposing: Confirmatory screen for DAOY cells (AID 1347114). Also: nearly all actives have a fitted effect of over 65% in size. Also: potency is read from the fitted curve at half-maximal effect. The gist of the method:
as §2

Assay [16] in a line: qHTS of pediatric cancer cell lines to identify multiple opportunities for drug repurposing: Confirmatory screen for NB1643 cells (AID 1347109). Also: nearly all actives have a fitted effect of over 45% in size. Also: potency is read from the fitted curve at half-maximal effect. The gist of the method: as §1
Assay [17] can be described thus: qHTS of pediatric cancer cell lines to identify multiple opportunities for drug repurposing: Confirmatory screen for U-2 OS cells (AID 1347122). Also: nearly all actives have a fitted effect of over 65% in size. Also: potency is read from the fitted curve at half-maximal effect. The gist of the method:
as §1

The nature of assay [18]: qHTS of pediatric cancer cell lines to identify multiple opportunities for drug repurposing: Confirmatory screen for RD cells (AID 1347124). Also: potency is read from the fitted curve at half-maximal effect. An outline of the steps: as §1
A short description of assay [19]: qHTS of pediatric cancer cell lines to identify multiple opportunities for drug repurposing: Primary screen for Rh30 cells (AID 1347107). Also: series mostly up to about 46 µM; nearly all actives have a fitted effect of over 75% in size. An outline of the steps:
as §1

Records with an inconclusive call do not appear. Active and inactive are the calls of the source. Calls follow the shape of the dose curve; as a rule, active = well fitted curve in the direction sought with a large enough effect; inconclusive = small, poorly fitted or top-dose-only effect, or another doubt; inactive = no such curve, though single readings can be large; an effect the other way counts as inactive or inconclusive.

On to `C[C@@H](Oc1cc(-n2cnc3ccc(CN4CCN(C)CC4)cc32)sc1C(N)=O)c1ccccc1C(F)(F)F`, for which, in [1], the Potency result was “inactive”. The Potency in assay [2] is 0.117 µM (active); in assay [3], 0.0537 µM (active); in assay [4], 47.9 µM (active); in assay [5], 10.7 µM (active); in assay [6], 0.24 µM (active); in assay [7], 10.4 µM (active). Also, the Potency in assay [8] was 0.24 µM (active); in assay [9], 0.0537 µM (active); in assay [10], 0.0603 µM (active); in [11] it was 42.7 µM (active); in assay [12], 4.14 µM (active); in assay [13], 47.9 µM (active). In addition, the Potency in [14] is 13.1 µM (active).
For the molecule `Cc1ccc2nc(NC(=O)CSc3nc4c(c(=O)n3-c3ccccc3)SCC4)sc2c1`, the Potency in assay [1] was 14.8 µM (active); in [2], 1.04 µM (active); in [3], 11.7 µM (active); in assay [4], 3.29 µM (active); in [15], 7.37 µM (active); in assay [9] it was 8.27 µM (active). The Potency is 5.22 µM (active) in [10], 14.7 µM (active) in assay [11] and 20.8 µM (active) in assay [12]. Further, the Potency entry in assay [13] and in assay [14] was “inactive” in each case.
Regarding `Cc1cn2c(-c3cn[nH]c3)cnc2c(Nc2ccc(C(=O)N3CCNCC3)cc2F)n1`, the Potency in [1] is 18.7 µM (active); in [16], 9.27 µM (active); in assay [2], 8.27 µM (active); in assay [3] it was 26.1 µM (active); in assay [5] it was 13.1 µM (active); in assay [8], 10.4 µM (active). For the same molecule, the Potency in assay [12] is 5.85 µM (active); in assay [14], 16.5 µM (active). The Potency entry in assay [11], in assay [17] and in assay [18] was “inactive” in each case.
In the case of `COC(=O)Nc1ccc(-c2nc(N3CCOCC3)c3cnn(C4CCN(Cc5cccnc5)CC4)c3n2)cc1`, the Potency in [1] is 0.132 µM (active); in assay [2] it was 1.31 µM (active); in assay [3], 1.04 µM (active); in assay [8], 0.928 µM (active); in [9], 1.31 µM (active); in [10], 1.85 µM (active). The Potency in assay [17] is 11.7 µM (active); in assay [12], 1.31 µM (active); in [14] it was 5.85 µM (active). The Potency entry in [16] was “inactive”.
Take `Cc1nc(N)ncc1-c1nc(N2CCOCC2)c2sc(C(C)(C)O)cc2n1`: the Potency in [1] was 1.87 µM (active); in assay [2] it was 2.33 µM (active); in assay [3], 0.293 µM (active); in assay [5] it was 1.47 µM (active); in assay [8], 8.27 µM (active); in assay [9], 2.33 µM (active). Moreover, the Potency in [10] is 0.465 µM (active); in assay [18] it was 1.17 µM (active); in assay [13] it was 1.65 µM (active); in [14] it was 0.737 µM (active).
For the molecule `CN[C@H]1CCc2cc(OC)c(OC)c(OC)c2-c2ccc(OC)c(=O)cc21`, the Potency result in [19], in assay [11], in assay [13] and in [14] was “inactive” in each case. For the same molecule, the Potency in assay [2] was 0.104 µM (active); in [4] it was 0.147 µM (active); in assay [15] it was 0.0465 µM (active); in [17], 0.208 µM (active); in [18], 0.104 µM (active).
As for `COc1cc(C(=O)N2CCC(N3CCN(C)CC3)CC2)ccc1Nc1ncc2c(n1)N(C)c1ccccc1C(=O)N2C`, the Potency in assay [1] was 9.35 µM (active).
Turning to `O=C(C=Cc1cccnc1)NCCCCC1CCN(C(=O)c2ccccc2)CC1`, in assay [1], the Potency is 0.118 µM (active). Moreover, the Potency result in assay [2], in assay [3], in assay [4], in assay [5], in [15] and in assay [8] was “inactive” each time. Further, the Potency entry in [10], in assay [11], in assay [17], in assay [12], in [18] and in assay [13] was “inactive” each time. Also, the Potency result in assay [14] was “inactive”.
Regarding `Cc1cc(CN2CCN(c3c(Br)cnc4nc(-c5ccc(N6CCN(C)CC6)cc5)[nH]c34)CC2)no1`, the Potency in assay [1] was 5.9 µM (active).
Turning to `CC(C)c1cc(-c2n[nH]c(=O)n2-c2ccc3c(ccn3C)c2)c(O)cc1O`, the Potency entry in [19], in assay [3], in assay [5], in [6], in assay [7] and in assay [8] was “inactive” throughout. Further, the Potency entry in assay [9] and in [11] was “inactive” in each case. In addition, the Potency in assay [2] was 18.5 µM (active).
On to `CN(C1CCc2c(c3ccccc3n2CC(=O)O)C1)S(=O)(=O)c1ccc(F)cc1` (stereo unspecified), for which the Potency in [1] is 3.72 µM (active).
Consider `Cn1c(=O)n(-c2ccc(C(C)(C)C#N)cc2)c2c3cc(-c4cnc5ccccc5c4)ccc3ncc21`, for which the Potency in assay [1] was 0.132 µM (active); in assay [2], 2.61 µM (active); in assay [3], 2.33 µM (active); in [5] it was 2.08 µM (active); in assay [7] it was 3.29 µM (active); in assay [8] it was 1.17 µM (active). Moreover, the Potency was 0.827 µM (active) in [9]; 0.369 µM (active) in assay [10]; 2.93 µM (active) in [17]; 2.33 µM (active) in [12]; 2.33 µM (active) in [14].
With `CN(C)CCCN=c1c2ccccc2n(C)c2[nH]c(=O)n(C)c(=O)c12`, the Potency in assay [1] is 9.35 µM (active); in [16], 23.3 µM (active); in [4] it was 23.3 µM (active); in [5] it was 23.3 µM (active); in assay [8], 18.5 µM (active); in assay [12] it was 23.3 µM (active). Further, the Potency result in assay [15], in assay [10], in assay [11] and in assay [17] was “inactive” in each case.
In the case of `CC(C)(C)c1cc(C(C)(C)C)c(NC(=O)c2c[nH]c3ccccc3c2=O)cc1O`, the Potency entry in [19] and in [14] was “inactive” in each case. The Potency in assay [3] is 14.7 µM (active); in assay [15], 18.5 µM (active); in assay [10] it was 20.8 µM (active); in assay [18], 29.3 µM (active).
In the case of `Cc1cnc(Nc2ccc(F)cc2Cl)nc1-c1c[nH]c(C(=O)N[C@H](CO)c2cccc(Cl)c2)c1`, the Potency was 18.7 µM (active) in [1]; 0.827 µM (active) in assay [2]; 23.3 µM (active) in assay [15]; 6.57 µM (active) in assay [17]; 18.5 µM (active) in assay [12]. The Potency result in assay [3], in assay [5], in [8], in assay [9], in [10] and in [11] was “inactive” throughout. Also, the Potency entry in assay [13] is “inactive”.
For `NC1(Cc2ccc(Cl)cc2)CCN(c2ncnc3[nH]ccc23)CC1`, in assay [1], the Potency is 3.32 µM (active).
